# Source: the supplement of paper PMC8728848
# The entries come from a sample that favours the strongest signals as a whole.
# How the values were obtained:
# Experiment in all cases: glycan array binding signal (z-score within array); higher = stronger binding
# Conditions in all cases: glycan notation: IUPAC condensed, linker removed
# [1] = molecular target: Fuc(a1-2)Gal(b1-3)GalNAc(a1-3)[Fuc(a1-2)]Gal(b1-4)GlcNAc
# Method in brief: (§1)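 From the Consortium for Functional Glycomics database, 3228 arrays were curated, keeping only those whose protein sequence was available. Binding is given as a within-array Z-score averaged across arrays sharing a protein sequence and across linkers. Negative Z-scores can be read as non-binding.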
# [2] = molecular target: Fuc(a1-2)Gal(b1-3)GalNAc(b1-3)Gal
# Method in brief: as §1
# [3] = molecular target: Fuc(a1-2)Gal(b1-3)GalNAc(b1-4)[Neu5Ac(a2-3)]Gal(b1-4)Glc
# Method in brief: as §1
# [4] = molecular target: Fuc(a1-2)Gal(b1-3)GlcNAc(b1-2)Man(a1-3)[Fuc(a1-2)Gal(b1-3)GlcNAc(b1-2)Man(a1-6)]Man(b1-4)GlcNAc(b1-4)[Fuc(a1-6)]GlcNAc
# Method in brief: as §1
# [5] = molecular target: Fuc(a1-2)Gal(b1-3)[Fuc(a1-4)]GlcNAc(b1-2)Man(a1-3)[Fuc(a1-2)Gal(b1-3)[Fuc(a1-4)]GlcNAc(b1-2)Man(a1-3)]Man(b1-4)GlcNAc(b1-4)GlcNAc
# Method in brief: as §1
# Fuc(a1-2)Gal(b1-4)Glc6S = molecular target: Fuc(a1-2)Gal(b1-4)Glc6S
# Method in brief: as §1
# [6] = molecular target: Fuc(a1-2)Gal(b1-4)GlcNAc(b1-2)Man(a1-3)[Fuc(a1-2)Gal(b1-4)GlcNAc(b1-2)Man(a1-6)]Man(b1-4)GlcNAc(b1-4)[Fuc(a1-6)]GlcNAc
# Method in brief: as §1
# [7] = molecular target: Fuc(a1-2)Gal(b1-4)GlcNAc(b1-3)Gal(b1-4)GlcNAc(b1-2)Man(a1-3)[Fuc(a1-2)Gal(b1-4)GlcNAc(b1-3)Gal(b1-4)GlcNAc(b1-2)Man(a1-6)]Man(b1-4)GlcNAc(b1-4)GlcNAc
# Method in brief: as §1
# [8] = molecular target: Fuc(a1-2)Gal(b1-4)[Fuc(a1-3)]GlcNAc(b1-3)GalNAc
# Method in brief: as §1
# [9] = molecular target: Fuc(a1-2)Gal6S(b1-3)GlcNAc6S
# Method in brief: as §1
# [10] = molecular target: Fuc(a1-2)[Gal(a1-3)]Gal(b1-4)GlcNAc(b1-3)[Fuc(a1-2)[Gal(a1-3)]Gal(b1-4)GlcNAc(b1-6)]GalNAc
# Method in brief: as §1
# [11] = molecular target: Fuc(a1-2)[Gal(a1-3)]Gal(b1-4)[Fuc(a1-3)]Glc
# Method in brief: as §1
# [12] = molecular target: Fuc(a1-2)[GalNAc(a1-3)]Gal(b1-3)GlcNAc(b1-6)GalNAc
# Method in brief: as §1
# [13] = molecular target: Fuc(a1-2)[GalNAc(a1-3)]Gal(b1-4)Glc
# Method in brief: as §1
# [14] = molecular target: Fuc(a1-2)[GalNAc(a1-3)]Gal(b1-4)GlcNAc
# Method in brief: as §1
# [15] = molecular target: Fuc(a1-2)[GalNAc(a1-3)]Gal(b1-4)GlcNAc(b1-2)Man
# Method in brief: as §1
# [16] = molecular target: Fuc(a1-3)[Gal(b1-4)]GlcNAc(b1-3)Gal(b1-4)[Fuc(a1-3)]GlcNAc
# Method in brief: as §1
# [17] = molecular target: Fuc(a1-3)[Gal(b1-4)]GlcNAc(b1-6)GalNAc
# Method in brief: as §1
# [18] = molecular target: Fuc(a1-3)[Gal3S(b1-4)]GlcNAc6S
# Method in brief: as §1
# Fuc(a1-4)GlcNAc = molecular target: Fuc(a1-4)GlcNAc
# Method in brief: as §1
# Gal(b1-3)Gal = molecular target: Gal(b1-3)Gal
# Method in brief: as §1
# Gal(b1-3)Gal(b1-4)GlcNAc = molecular target: Gal(b1-3)Gal(b1-4)GlcNAc
# Method in brief: as §1
# [19] = molecular target: Gal(b1-3)GalNAc(a1-3)[Fuc(a1-2)]Gal(b1-4)GlcNAc
# Method in brief: as §1
# [20] = molecular target: Gal(b1-3)GlcNAc(b1-3)Gal(b1-4)GlcNAc(b1-6)[Gal(b1-3)GlcNAc(b1-3)]Gal(b1-4)Glc
# Method in brief: as §1
# [21] = molecular target: Gal(b1-3)[Neu5Ac(a2-6)]GlcNAc(b1-4)Gal(b1-4)Glc
# Method in brief: as §1
# Gal(b1-4)Gal = molecular target: Gal(b1-4)Gal
# Method in brief: as §1
# [22] = molecular target: Gal(b1-4)GlcNAc(b1-2)Man(a1-3)[GlcNAc(b1-4)][Gal(b1-4)GlcNAc(b1-2)Man(a1-6)]Man(b1-4)GlcNAc(b1-4)GlcNAc
# Method in brief: as §1
# [23] = molecular target: Gal(b1-4)GlcNAc(b1-2)[Gal(b1-4)GlcNAc(b1-6)]Man(a1-6)[Gal(b1-4)GlcNAc(b1-2)Man(a1-3)]Man(b1-4)GlcNAc(b1-4)GlcNAc
# Method in brief: as §1
# [24] = molecular target: Gal(b1-4)GlcNAc(b1-2)[Gal(b1-4)GlcNAc(b1-6)]Man(a1-6)[Gal(b1-4)GlcNAc(b1-2)Man(a1-3)]Man(b1-4)GlcNAc(b1-4)[Fuc(a1-6)]GlcNAc
# Method in brief: as §1
# [25] = molecular target: Gal(b1-4)GlcNAc(b1-3)Gal(b1-4)GlcNAc
# Method in brief: as §1
binder,measurement,setting,value
SabA (Helicobacter pylori) (protein) MGSSHHHHHHSSGLVPRGSHMENLYFQGEDNGFFVSAGYQIGEAVQMVKNTGELKNLNEKYEQLSQYLNQVASLKQSIQNANNIELVNSSLNYLKSFTNNNYNSTTQSPIFNAVQAVITSVLGFWSLYAGNYFTFFVGKKVGDSGQPASVQGNPPFKTIIENCSGIENCAMDQTTYDKMKKLAEDLQAAQTNSATKGNNLCALSGCAATDSTSNPPNSTVSNALNLAQQLMDLIANTKTAMMWKNIVISGVSNTSGAITSTNYPTQYAVFNNIKAMIPILQQAVTLSQSNHTLSASLQAQATGSQTNPKFAKDIYTFAQNQKQVISYAQDIFNLFNSIPAEQYKYLEKAYLKIPNAGSTPTNPYRQVVNLNQEVQTIKNNVSYYGNRVDAALSVARDVYNLKSNQAEIVTAYNDAKTLSEEISKLPHNQVNTKDIVTLPYDKNAPAAGQSNYQINPEQQSNLNQALAAMSNNPFKKVGMISSQNNNGA,glycan array binding signal (z-score),[1],0.026
same,glycan array binding signal (z-score),[2],-0.181
same,glycan array binding signal (z-score),[3],0.208
same,glycan array binding signal (z-score),[4],1.55
same,glycan array binding signal (z-score),[5],3.91
same,glycan array binding signal (z-score),Fuc(a1-2)Gal(b1-4)Glc6S,0.21
same,glycan array binding signal (z-score),[6],2.49
same,glycan array binding signal (z-score),[7],0.579
same,glycan array binding signal (z-score),[8],2.43
same,glycan array binding signal (z-score),[9],3.74
same,glycan array binding signal (z-score),[10],2.78
same,glycan array binding signal (z-score),[11],-0.48
same,glycan array binding signal (z-score),[12],-0.962
same,glycan array binding signal (z-score),[13],-0.596
same,glycan array binding signal (z-score),[14],-0.145
same,glycan array binding signal (z-score),[15],-0.319
same,glycan array binding signal (z-score),[16],1.26
same,glycan array binding signal (z-score),[17],1.95
same,glycan array binding signal (z-score),[18],-0.083
same,glycan array binding signal (z-score),Fuc(a1-4)GlcNAc,2.89
same,glycan array binding signal (z-score),Gal(b1-3)Gal,-0.298
same,glycan array binding signal (z-score),Gal(b1-3)Gal(b1-4)GlcNAc,-0.637
same,glycan array binding signal (z-score),[19],-0.576
same,glycan array binding signal (z-score),[20],-0.24
same,glycan array binding signal (z-score),[21],0.532
same,glycan array binding signal (z-score),Gal(b1-4)Gal,0.204
same,glycan array binding signal (z-score),[22],-0.111
same,glycan array binding signal (z-score),[23],0.291
same,glycan array binding signal (z-score),[24],0.877
same,glycan array binding signal (z-score),[25],-0.924
